Assay outcomes: PubChem BioAssay, National Center for Advancing Translational Sciences (NCATS)
LASV entry inh: qHTS for Inhibitors of binding or entry into cells for Lassa Virus. Lassa virus pseudotype entry inhibition, cell reporter. Potency, µM (highest dose often 37.9 µM), for inactives: top-dose activity change, negative = inhibition, most hits filed as inhibitors. 300,000 tested, 1.2% active. AID 540256, 2011; calls by dose curve; tested in HEK293 cells; also: potency is read from the fitted curve at half-maximal effect; nearly all actives have a fitted effect of over 50% in size
MARV entry inh: qHTS for inhibitors of binding or entry into cells for Marburg Virus | Marburg virus pseudotyped entry inhibition, cell reporter | Potency, µM (top dose mostly 37.8 µM), for the others: at the highest dose activity change, negative = inhibition, actives largely listed as inhibitors | 300,000 tested, 1.8% active | AID 540276, 2011; calls by dose curve; tested in HEK293 cells; also: potency is read from the fitted curve at half-maximal effect
VACV Venus inh: qHTS for Stage-Specific Inhibitors of Vaccinia Orthopoxvirus: Venus Reporter Primary qHTS. Vaccinia virus Venus reporter expression, fluorescence. 330,000 tested, 0.46% active. Potency, µM (top dose mostly 36.5 µM), for the others: at the highest dose activity change, negative = inhibition, usual class: inhibitors; calls by dose curve; tested in A549 cells; also: potency is read from the fitted curve at half-maximal effect; nearly all actives have a fitted effect of over 30% in size
VACV mCherry inh: qHTS for Stage-Specific Inhibitors of Vaccinia Orthopoxvirus: mCherry Reporter Primary qHTS | Vaccinia virus mCherry reporter infection, fluorescence | Potency, µM (titrated, usually from 36.5 µM), inactives show at the highest dose activity change, negative = inhibition, hits mostly inhibitors | 310,000 tested, 0.63% active; calls by dose curve; tested in A549 cells; also: potency is read from the fitted curve at half-maximal effect; nearly all actives have a fitted effect of over 35% in size
HCV inhibitor: qHTS Assay for Inhibitors of Hepatitis C Virus (HCV); Huh7.5.1 HCVcc-Cre infection, luciferase reporter, 44 h; Potency, µM (top dose mostly 41.8 µM), for inactives: at the highest dose activity change, negative = inhibition, most hits filed as inhibitors; 340,000 tested, 3.4% active; AID 651820, 2012; active = well fitted inhibition curve with a large enough effect; inconclusive = small, poorly fitted or top-dose-only effect, or another doubt; inactive = no such curve, though single readings can be large or run the other way; also: potency is read from the fitted curve at half-maximal effect
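Infectious HCVcc-Cre (~0.5 moi) was added to cells just after compound, with cells seeded 4 h earlier at 1,000 per well. Luciferase activity after 44 h culture reported infection; substrate was incubated 15 min at room temperature before reading.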
HCMV inh: qHTS Assay for inhibitors of the human cytomegalovirus (HCMV) | activity change, negative = inhibition, % at 57.5 µM | 410,000 tested, 4.5% active | HFF cells, HCMV-luciferase reporter, 72 h; stronger effect = lower value; in the data active = activity change below about -60%; inconclusive = no clear call, values can overlap the other calls; inactive = above about -39%
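HFF cells seeded 16 h at 37C, treated with compounds, infected with luciferase-reporter HCMV at MOI 1 PFU/cell; luciferase read at 72 h post infection, normalized to buffer-only and Salinomycin controls.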
Starred values were filed as active, the others as inactive; i = inactive; u = inconclusive; x = no result shown; + = active, no number; ! = a repeat was not active; [ ] = remark or other dose. Only some compounds are listed: those with a hit (about 7.8% of all), similar ones and a draw of the others. % is scaled to controls: 0 for no effect and ±100 for the full control effect.

SMILES | LASV entry inh | MARV entry inh | VACV Venus inh | VACV mCherry inh | HCV inhibitor | HCMV inh
COc1ccc(-c2sc3cc4c(cc3c2C#CC2(O)CCCCC2)OCO4)cc1 | x | x | u | u | 1.6µM* | 4
Cc1nn(C)c(Cl)c1NC(=O)OCc1ccc(Cl)cc1Cl | -25% | u | -22% | -10% | 10µM* | -96*
Cc1cc(C)c(NS(=O)(=O)c2ccc(-c3coc(C)n3)cc2)c(C)c1 | 6%[46.1 µM] | x | -11% | -17% | x | -11
O=C(CN(c1ccc(Cl)cc1)S(=O)(=O)c1ccc(Cl)c([N+](=O)[O-])c1)NCCc1ccc(F)cc1 | -1% | 2% | -8% | u | u | 25
Cc1nn(-c2ccccc2)c(OC(=O)c2ccccc2Br)c1S(=O)(=O)c1ccccc1 | 25%[46.1 µM] | -9%[46.1 µM] | 1% | -8% | x | -6
Fc1ccccc1NC(=S)N1CCN(c2ccccn2)CC1 | -14% | -4% | -9% | i | 19% | -10
Cc1cccc(NC(=S)NCc2ccc(F)cc2)c1 | u | -11% | 0% | -10% | -8% | -13
Cc1ccccc1CN1c2ccccc2-c2nc(SCC(=O)NCCc3ccccc3)ncc2S1(=O)=O | 5%[46.1 µM] | x | -20% | -26% | x | 0
Cc1cc(SCC(=O)c2ccc(O)c(O)c2)nc2ccccc12 | -4% | u | -17% | -23% | u | -70*
CCOC(=O)CN(C)C(=O)c1cnn(-c2ncc3c(n2)-c2ccccc2CCC3)c1C | x | x | -8% | -9% | x | x
COc1cccc(C(=O)N(Cc2sccc2C)C2CCS(=O)(=O)C2)c1 (stereo not given) | 4%[46.1 µM] | -21%[46.1 µM] | -9% | -3% | x | 26
COc1ccc2c(c1)CCc1c(C(=O)NCc3ccc(Cl)cc3)noc1-2 | -22% | 0%[46.1 µM] | -4% | -9% | 5% | 19
CCCN(CCC)C(=O)c1cc(S(=O)(=O)N2CCCCC2)c[nH]1 | x | x | -10% | i | 4.5µM* | 57
Cc1[nH]n2c(=O)cc(C(C)(C)C)nc2c1-c1ccccc1 | 10µM* | u | u | 10µM* | 10µM* | -62*
COc1ccc(CN2C(=O)Cc3c2nc(N)c2c(N)nc(N4CCCCC4)c(C#N)c32)cc1 | x | x | x | x | -14% | x
COc1ccc2c(C)c(CC(=O)NCc3ccc(C)cc3)c(=O)oc2c1OC | 19%[46.1 µM] | -11%[46.1 µM] | -2% | -8% | x | 17
CCOCCCNC(=O)C1CCN(c2nc3ccc(Cl)cc3[nH]2)CC1 | 1%[46.1 µM] | x | -6% | i | x | 0
COc1cc(-c2cc(OC)c3c(C)oc(C)c3c(=O)c2)ccc1OC(=O)c1cccc(C)c1 | -19%[46.1 µM] | -1%[46.1 µM] | -5% | -12% | x | 8
Cc1cc(Oc2nc3ccccn3c(=O)c2/C=C(\C#N)C(=O)NC2CCS(=O)(=O)C2)ccc1Cl (stereo not given) | u | u | -11% | -2% | u | -66*
O=C(N/N=C/c1ccc(N2CCOCC2)s1)c1ccccc1Br | 7% | u | -8% | -2% | 16% | 32
CCCCCCCCCCOC(=O)Cn1c(COc2ccccc2)[n+](C)c2ccccc21 | x | x | 11µM* | u | u | -40
CCCn1c(=O)c2sccc2n2c(CCCC(=O)Nc3ccc(Oc4ccccc4)cc3)nnc12 | -24%[46.1 µM] | x | -9% | -19% | x | -61*
CCCNC(=O)N1[C@H](c2ccc(C)s2)[C@@H](C)C(=O)[C@@H](C)[C@@H]1c1ccc(C)s1 | -4%[46.1 µM] | 2%[46.1 µM] | -15% | -8% | x | -15
O=C(Nc1ccc(NC(=S)NC(=O)c2ccccc2Cl)cc1)c1cccc(Cl)c1 | u | u | -29% | x | 25µM* | 11
Cc1ccccc1/C=C/C(=O)c1ccc([N+](=O)[O-])o1 | x | x | u | u | u | -103*
SMILES | LASV entry inh | MARV entry inh | VACV Venus inh | VACV mCherry inh | HCV inhibitor | HCMV inh
COc1ccc2cc(CN(Cc3ccco3)Cc3nnnn3C3CCCCC3)c(=O)[nH]c2c1 | u | u | -27% | -2% | u | -84*
CCOc1ccc(NC2=C(Cl)C(=O)N(C3CCCCC3)C2=O)cc1 | 3% | u | -2% | -5% | -2% | -26
Cc1cc(C)c(C#N)c(SCc2nnc(-c3ccccc3)o2)n1 | 1.2µM* | 1.2µM* | -23% | -11% | u | -93*
O=C(NCCN1CCN(c2ccccc2)CC1)C1(S(=O)(=O)c2ccc(Cl)cc2)CC1 | x | x | -22% | u | -13% | 8
CC1CCN(CCn2c(=S)[nH]c3ncccc3c2=O)CC1 | x | 2% | x | x | x | x
O=C1CC(c2ccccc2)CC(O)=C1C=Nc1ccccc1O (stereo not given) | x | x | u | u | -14% | -75*
Cc1ccc(NC(=O)CN2C(=O)C3(SCC(=O)N3c3cccc(Cl)c3)c3ccccc32)cc1C (stereo not given) | u | x | -7% | u | x | -65*
O=C(O)c1ccc(-n2nnc3ccccc32)c([N+](=O)[O-])c1 | 11% | 12% | -2% | i | 34% | 11
Cc1ccc(-n2ncc(C(=O)NCCN3CCc4ccccc4C3)c2C2CCN(C(=O)OC(C)(C)C)CC2)cc1 | u | x | -27% | -16% | x | +
Clc1ccc2c(c1)nc1n2CCCC1 | x | x | -13% | -4% | 25µM* | -8
COc1ccc(-c2csc(NC(=O)CSc3ccc(Br)cc3)n2)c(OC)c1 | 13µM* | u | -12% | -6% | -9% | 15
Nc1nonc1-n1nnc(C(=O)N/N=C/c2ccc(Br)cc2)c1-c1ccc2c(c1)OCO2 | -5%[46.1 µM] | u | -15% | -12% | -2% | +
CC(C)Cc1nc2cc(NS(=O)(=O)N(C)C)cc(C(=O)N3CCc4ccccc4C3)c2n1C | x | x | 7% | -10% | x | x
O=C(N/N=C/c1cc([N+](=O)[O-])ccc1O)C1CCCCC1 | u | u | -24% | -15% | 12% | -66*
COc1ccc(C(O)(C2CCCCC2)C(CN2CCOCC2)c2ccccc2)cc1 (stereo not given) | x | x | x | x | -20% | -61*
O=C(N/N=C(\c1ccccc1)c1cccnc1)c1cccc(F)c1 | u | u | u | 3.2µM* | u | -112*
COc1ccccc1CCC(=O)Nc1ccc2c(c1)c(=O)n(C)n2-c1cccs1 | x | x | u | u | x | -84*
Cc1nc2ccc(C(C(F)(F)F)(C(F)(F)F)C(F)(F)F)cc2[nH]1 | 16µM* | -19% | -27% | -27% | u | -2
Nc1c(Cl)ncnc1N/N=C/c1ccc2ccccc2n1 | u | 16µM* | u | 2.8µM* | 4µM* | -98*
COc1ccc(C2CC(c3ccccc3)=NN2c2ccc(S(N)(=O)=O)cc2)cc1 (stereo not given) | u | u | -21% | u | u | -1
